IMPase cell inh: qHTS Assay for Identifying the Cell-Membrane Permeable IMPase Inhibitors; Inositol monophosphatase 1 (Rattus norvegicus), P97697; CHO-M1 cells, IP1 accumulation, HTRF TR-FRET ratio; inhibition (IP1 accumulation), % at 46.1 µM; 120,000 tested, under 10 active; AID 901, 2007; active = well fitted curve in the direction sought with a large enough effect in the signal ratio, not every such curve was filed as active; inconclusive = small, poorly fitted or top-dose-only effect, or a change in a side signal; inactive = no such curve, though single readings can be large or run the other way; the % refers to the signal ratio;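 note: cells stimulated with carbachol in lithium chloride buffer; higher means more IMPase inhibition seen as more IP1 and lower FRET ratio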
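CHO-M1, 2000 cells/well, cultured 16–30 h; cpd up to 46 uM; carbachol (50 uM solution, stimulation buffer w/ 50 mM LiCl, pH 7.4), 30 min 37C; IP-One TR-FRET, 10 min RT; Ex 320/Em 665, 620; Hill-fit AC50.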
ALDH1A1 block: qHTS Assay for Inhibitors of Aldehyde Dehydrogenase 1 (ALDH1A1). Aldehyde dehydrogenase 1A1 (Homo sapiens), P00352. Purified ALDH1A1, NADH fluorescence, propionaldehyde substrate. Potency, µM (titrated, usually from 75.3 µM), hits mostly inhibitors. 220,000 compounds, 7.3% hits
Target sequence (P00352 whole entry, looked up): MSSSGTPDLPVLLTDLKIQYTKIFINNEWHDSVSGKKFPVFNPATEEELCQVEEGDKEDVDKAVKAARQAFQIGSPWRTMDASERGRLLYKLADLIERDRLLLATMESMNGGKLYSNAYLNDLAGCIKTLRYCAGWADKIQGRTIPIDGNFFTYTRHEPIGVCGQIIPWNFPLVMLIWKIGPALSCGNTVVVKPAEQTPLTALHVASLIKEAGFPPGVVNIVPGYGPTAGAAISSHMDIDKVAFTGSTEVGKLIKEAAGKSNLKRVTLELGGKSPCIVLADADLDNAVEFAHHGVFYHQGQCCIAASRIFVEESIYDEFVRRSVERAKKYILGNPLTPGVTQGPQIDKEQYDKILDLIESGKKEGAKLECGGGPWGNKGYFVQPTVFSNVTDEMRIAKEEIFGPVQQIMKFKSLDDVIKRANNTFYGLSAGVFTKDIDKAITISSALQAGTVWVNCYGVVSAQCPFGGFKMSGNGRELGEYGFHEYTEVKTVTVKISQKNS
HPGD block: qHTS Assay for Inhibitors of HPGD (15-Hydroxyprostaglandin Dehydrogenase) | 15-hydroxyprostaglandin dehydrogenase [NAD(+)] (Homo sapiens), P15428 | purified HPGD, NADH fluorescence kinetic, PGE2 substrate | Potency, µM, hits mostly inhibitors | 150,000 compounds, 4.3% hits
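20 nM HPGD preincubated 15 min at room temperature with compound in 50 mM Tris-HCl pH 8, 0.01% Tween 20. Started with 1 mM NAD+ and 30 uM prostaglandin E2; NADH fluorescence (360/450 nm) read 5 times over 30-s intervals, last minus first.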
Numbers stand for hits; 0 = inactive; ? = inconclusive; - = no result shown; ! = not confirmed by another sample; [ ] = remark or other dose. This is a sample that favours compounds with a hit; in the whole collection about 9% have one here. Unless noted, calls come from the whole dose curve; as a rule, active = well fitted inhibition curve with a large enough effect (not every such curve was filed as active); inconclusive = small, poorly fitted or top-dose-only effect, or another doubt; inactive = no such curve, though single readings can be large or run the other way.

SMILES	IMPase cell inh	ALDH1A1 block	HPGD block
O=S(=O)(c1ccccc1)N1CCC2(CCN(Cc3nccs3)CC2)CC1	-	0	0
O=C(Nc1ccc(Br)cc1)Nc1ccccc1Cl	-	0	-
COc1ccc(N2CC(O)=C(c3nc4ccccc4s3)C2=N)c(OC)c1	0	0	?
Nc1nnc(SCC(=O)Nc2cccc(F)c2)s1	0	-	-
O=C(Nc1ccccc1)c1cccc(S(=O)(=O)Oc2ccc([N+](=O)[O-])cc2)c1	-	0	0
N=C(N)c1ccc(O)cc1	-	0	-
O=C1C=C(N2CCCCC2)C2(CCCCC2)O1	-	10µM	-
COc1ccc(Cc2nnc(SCC(=O)N3CCc4ccccc4C3)o2)cc1	0	13µM	-
CC(C)N1CCC(N2CCN(Cc3ccc(C#CC(C)(C)O)s3)CC2CCO)CC1 (stereo unspecified)	-	0	-
Cc1ccccc1-c1cncnc1N1CCNCC1	-	0	0
COc1ccc(Cl)cc1C(=O)NC(C)C	-	0	-
Cc1ccc(C2OCC3(CO2)COC(c2ccc(C)cc2)OC3)cc1 (stereo unspecified)	-	0	0
O=C(N/N=C/c1cccc(F)c1)c1cc(-c2ccco2)nc2ccccc12	0	?	?
Cc1ccc(N=Cc2ccc(N(C)C)cc2)cc1	0	0.562µM	0
COc1ccccc1CNC(=O)C1CCN(S(=O)(=O)N2CCCCC2)CC1	0	?	0
O=C(CSc1nnc(-c2cnccn2)n1Cc1ccco1)c1ccc(Cl)cc1	0	?	?
CC(C)c1ccc(S(=O)(=O)Nc2ccc3oc4c(c3c2)C(=O)CC(C)(C)C4)cc1	0	-	-
CCCC(=O)OCCNc1cc(SCCC(=O)OC)c2nonc2c1[N+](=O)[O-]	0	10µM	28µM
CCN(CC)S(=O)(=O)c1cccc(-c2nnc(SCC#N)n2Cc2ccccc2)c1	0	10µM	0
Cn1nnnc1SCC(=O)c1ccc(Br)s1	0	?	0
C=CCn1c(CNC(=O)c2cccs2)n[nH]c1=S	-	?	0
CCn1c(CCC(=O)Nc2nc3c(s2)CCCC3)nc2cc(S(=O)(=O)N(C)C)ccc21	0	16µM	0
O=C(c1cc(F)c(F)cc1Cl)N1CCCCC1	0	0	5.62µM
CC(=O)c1cccc(NC(=O)c2cnn3ccccc23)c1	0	0	0
COCC(=O)N1CCC2(CCCN(C(=O)Nc3cccc(C#N)c3)C2)CC1	-	0	0
SMILES	IMPase cell inh	ALDH1A1 block	HPGD block
O=C1C2CSCN2C(=O)CN1CCCN1CCN(C(c2ccccc2)c2ccccc2)CC1 (stereo unspecified)	-	0	0
COc1ccc(-c2n[nH]c(=S)n2-c2ccc3c(c2)OCCO3)cc1OC	-	0	-
NS(=O)(=O)c1ccc(N=Nc2ccc(O)c(C(=O)O)c2)cc1	-	?	0
Oc1ccccc1-c1nc(/C=C/c2ccc(F)cc2)nn1-c1ccccc1	0	-	-
O=C(c1ccc(N2CCCC2=O)cc1)N1CCN(c2ccccc2)CC1	0	0	0
Cc1ccc(-c2nn(CCC#N)cc2C=C(C#N)C#N)cc1	0	20µM	0
COc1ccc(S(=O)(=O)N2CCC3(CC2)OCCO3)cc1	-	0	-
Cc1cc(C)nc(N/N=C/C2=C(N3CCOCC3)C(=C/c3ccccc3)/CC2)n1	-	0	17.8µM
CCOC(=O)c1cc2c(C)n(-c3ccc(N(C)C)cc3)c(C)c2cc(C(=O)OCC)c1=O	0	0	0
CN(C)c1nc(N(C)C)nc(N2CC(=O)N(c3ccccc3)C2=N)n1	-	1.4µM	-
CCOC(=O)c1c(C)c(C(=O)NCc2ccc3c(c2)OCO3)c(C)n1C	0	?	0
Cc1cc(NC(=O)C2CCCCC2)nc2c1c(=O)oc1ccccc12	0	?	0
COC(=O)[C@H](CCSC)NC(=O)Nc1ccc(S(N)(=O)=O)cc1	-	0	-
COc1ccc(/C=C\C(=O)CC(O)(c2ccccc2)C(F)(F)F)cc1 (stereo unspecified)	0	?	0
CCOC(=O)c1cc2c(C)n(-c3ccc(OCC)cc3)c(C)c2cc(C(=O)OCC)c1=O	0	0	0
CCc1ccccc1N1CCN(S(=O)(=O)c2cc(OC)ccc2OC)CC1	0	?	0
Cc1ccc2oc(=O)c3cnn(CC(=O)NC4CCCCC4C)c3c2c1 (stereo unspecified)	0	0	0
CCn1c(CSc2nc3ccccc3s2)n[nH]c1=S	0	?	?
CN(C)/C=C1/C=C(c2ccccc2)OC1=O	0	?	0
Cc1ccc(N2CCN(C(=O)N3CCOCC3)CC2)cc1C	-	0	-
CCOC(=O)c1oc2ccccc2c1CN1CCN(C(=O)c2ccccc2)CC1	0	20µM	0
Cc1ccc(S(=O)(=O)Nc2cccc3ncccc23)s1	0	13µM	28µM
CCCCN1CCC(n2c(=O)[nH]c3ccccc32)CC1	0	0	0
COc1ccc(OC(=O)c2ccc(Cl)cc2)c(C(C)=O)c1	-	0	-
CCOC(=O)C1CCCN(CC(O)COc2cccc(C)c2)C1 (stereo unspecified)	-	0	25µM
SMILES	IMPase cell inh	ALDH1A1 block	HPGD block
Cc1nn(Cc2ccccc2)c(Cl)c1C(=O)OC(C)C#N (stereo unspecified)	-	22µM	-
CC(C)[C@@H](CC(=O)N[C@@H]1CCNC[C@H]1C(=O)N[C@H](CC(=O)N[C@@H](CCC(=O)O)CC(=O)O)Cc1c[nH]c2ccccc12)NC(=O)C[C@H](Cc1ccccc1)NC(=O)[C@@H]1CCCC[C@H]1N	-	0	0
CCCCN(Cc1ccccc1)S(=O)(=O)c1ccc2[nH]c(=O)oc2c1	0	5µM	0
Cc1ccc(S(=O)(=O)NCCCCCC(=O)NC(C)(C)CO)cc1	0	7.9µM	0
O=C(NCc1ccc(Cl)cc1)C(=O)Nc1cccc(Br)c1	0	-	-
CC(NC(=O)CCC1COc2ccccc2O1)c1ccccc1 (stereo unspecified)	0	0	0
CCN(CC)C(=O)c1[nH]cnc1C(=O)N[C@@H](CC(C)C)C(=O)OCc1ccccc1	-	0	-
CC(C)c1ccc(OCC(=O)Nc2cccc(C(=O)Nc3ccccc3C(=O)O)c2)cc1	-	20µM	-
CC(=O)CCOC1CCCCO1 (stereo unspecified)	-	0	0
COc1cc(/C=C/C(=O)CC(=O)/C=C/c2ccc(O)c(OC)c2)ccc1O	0	8.9µM!	14µM!
O=C(CSc1nc2ccc(Nc3nc(N4CCOCC4)nc(N4CCOCC4)n3)cc2s1)N1CCOCC1	-	0	22µM
